The supplement of paper PMC3414501
Where a name gives a salt, the structure may show the parent alone.

Experiments:
[1] = tested on: S. cerevisiae SK1 pCDA2-eGFP (USY613), sporulating; test: CDA2-GFP sporulation assay sensitivity score (z-score vs DMSO controls); higher = stronger inhibition of sporulation, active = hit call of the paper;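 further: active if sensitivity score above 5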
[2] = tested on: S. cerevisiae AD1-9 (efflux-pump deficient), vegetative growth in YPD; test: growth sensitivity score (doubling time z-score vs DMSO controls); higher = slower growth, strongly negative scores also mark growth inhibition (complete suppression), active = hit call of the paper
Summary of the method: (§1)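 Rich medium in microtiter plates was seeded with Saccharomyces cerevisiae strains BY4741 and AD1-9 at an OD600 of 0.065, and compounds were added as a 1:100 dilution of DMSO stock. A Tecan GENios reader recorded optical density every 15 min for 24 hours, with eight solvent-only wells in each experiment. Average doubling time was the time to reach a set generation point divided by generation number. The growth sensitivity score was the compound mean minus the solvent-only mean, divided by the solvent-only standard deviation.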

[3] = tested on: S. cerevisiae BY4741 (wild-type), vegetative growth in YPD; test: as above
Summary of the method: as §1

| SMILES | CDA2-GFP sporulation assay sensitivity score [1] | growth sensitivity score [2] | growth sensitivity score [3] |
| --- | --- | --- | --- |
| CNNCc1ccc(C(=O)NC(C)C)cc1 [Procarbazine hydrochloride] (stock concentration (mM, diluted 1:100): 8.6) | -0.1 (inactive) | -0.84 (inactive) | 0.69 (inactive) |
| COc1cc(C(=O)NC2CCCNC2)cc(OC)c1OC (centres undefined) [Troxipide] (stock concentration (mM, diluted 1:100): 10.1) | -0.11 (inactive) | -0.49 (inactive) | 0.38 (inactive) |
| O=c1n(CCCN2CCN(c3cccc(Cl)c3)CC2)nc2ccccn12 [Trazodone hydrochloride] (stock concentration (mM, diluted 1:100): 10) | 5.45 (inactive) | -3.23 | 0.24 (inactive) |
| O=C(O)Cc1ccccc1Nc1c(Cl)cccc1Cl [Diclofenac] (stock concentration (mM, diluted 1:100): 10) | 0.82 (inactive) | 4.97 (active) | 1.48 (inactive) |
| CCCN1CCCC[C@H]1C(=O)Nc1c(C)cccc1C [Ropivacaine hydrochloride] (stock concentration (mM, diluted 1:100): 7.7) | 3.5 (inactive) | -2 (inactive) | -0.74 (inactive) |
| COc1cccc2c1C(=O)c1c(O)c3c(c(O)c1C2=O)C[C@@](O)(C(=O)CO)C[C@@H]3O[C@H]1C[C@H](N)[C@@H](O)[C@H](C)O1 [Epirubicin hydrochloride] (stock concentration (mM, diluted 1:100): 9.4) | -0.4 (inactive) | 93.9 (active) | 11.8 (active) |
| CN1CCCCC1CCN1c2ccccc2Sc2ccc([S+](C)[O-])cc21 (centres undefined) [Mesoridazine] (stock concentration (mM, diluted 1:100): 10) | -0.29 (inactive) | 278 (active) | 66 (active) |
| CCCc1nc(C)c2c(=O)nc(-c3cc(S(=O)(=O)N4CCN(CC)CC4)ccc3OCC)[nH]n12 [Vardenafil citrate] (stock concentration (mM, diluted 1:100): 7.2) | 4.72 (inactive) | 0.43 (inactive) | -0.19 (inactive) |
